Experimental data as given in PubChem BioAssay (EPA / NIEHS).
Several values for one entry are separate records, joined by “and”; a condition that tells them apart may be missing. Equal values may be shown once. Results filed as inconclusive are left out. Activity calls are given as the source filed them. The calls were made as follows: active = hit-call score of the fitted dose curve at least 0.9, where 1 is the maximum; inconclusive = response in the unintended direction; inactive = score below 0.9.

Experiments:
[1] = target: Cellular tumor antigen p53 (Homo sapiens) (UniProt P04637); assay: TOX21_p53_BLA_p2_ratio: Tox21 HCT-116 p53 Agonism Beta-lactamase Assay, Ratio, Phase 2 (AID 2283592)
Summary of the method: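 Readout: blue/green (460/530 nm) FRET emission ratio after 2 h CCF4-AM loading at room temperature, excitation 405 nm. HCT116 p53 bla cells, 16 h compound exposure at 37C, 5% CO2; agonist direction fitted against DMSO baseline.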

[2] = TOX21_p53_BLA_p3_viability: Viability Assessment in the Tox21 HCT-116 p53 Agonism Beta-lactamase Assay, Phase 3 (AID 2283593);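 also: cells exposed to compound for 16 h before reading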
Summary of the method: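 HCT116 cells, 4000/well, dosed 5 h after plating by pin transfer (217-fold dilution from DMSO stock) and incubated 16 h at 37C, 5% CO2. Viability read as ATP luminescence with CellTiter-Glo after 30 min at room temperature.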

[3] = target: Cellular tumor antigen p53 (Homo sapiens) (UniProt P04637); assay: TOX21_p53_BLA_p3_ratio: Tox21 HCT-116 p53 Agonism Beta-lactamase Assay, Ratio, Phase 3 (AID 2283596)
Summary of the method: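 Cells were seeded at 4000/well, rested 5 h at 37C, then dosed with DMSO compound solutions (217-fold dilution) for 16 h. CCF4-AM substrate was loaded for 2 h at room temperature, and the 460/530 nm emission ratio was fitted for gain of signal versus DMSO.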

[4] = TOX21_p53_BLA_p4_viability: Viability Assessment in the Tox21 HCT-116 p53 Agonism Beta-lactamase Assay, Phase 4 (AID 2283597);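 also: hits lower the luminescence signal meaning cytotoxicity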
Summary of the method: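 ATP content by CellTiter-Glo luminescence, 30 min RT, read after the beta-lactamase ratio step. Cells: HCT116, 4000/well, compound added after 5 h, exposure 16 h at 37C. Signal loss = reduced viability.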

[5] = target: Cellular tumor antigen p53 (Homo sapiens) (UniProt P04637); assay: TOX21_p53_BLA_p5_ratio: Tox21 HCT-116 p53 Agonism Beta-lactamase Assay, Ratio, Phase 5 (AID 2283599)
Summary of the method: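 HCT-116 p53-bla cells (4000/well) plated 5 h, dosed with compound (217-fold DMSO dilution) for 16 h at 37 C; CCF4-AM substrate 2 h at room temperature. Activity is the 460/530 nm emission ratio (405 nm excitation), fitted in gain-of-signal direction versus DMSO.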

[6] = TOX21_p53_BLA_p5_viability: Viability Assessment in the Tox21 HCT-116 p53 Agonism Beta-lactamase Assay, Phase 5 (AID 2283600)
Summary of the method: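 ATP luminescence (CellTiter-Glo, 30 min, RT) served as the viability read-out, with loss of signal indicating cytotoxicity. Compounds in DMSO were pinned at a 217-fold dilution onto 4000 cells/well and incubated 16 h, 37C.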

[7] = target: Cellular tumor antigen p53 (Homo sapiens) (UniProt P04637); assay: TOX21_p53_BLA_p4_ratio: Tox21 HCT-116 p53 Agonism Beta-lactamase Assay, Ratio, Phase 4 (AID 2283601)
Summary of the method: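 HCT-116 p53 beta-lactamase reporter cells (4000/well) preincubated 5 h, then compound (217-fold dilution of DMSO stock) for 16 h at 37C. CCF4-AM substrate added 2 h at room temperature; 460/530 nm emission ratio fitted upward versus DMSO.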

[8] = ACEA_ER_AUC_viability: ACEA Biosciences xCELLigence Real-Time Cell Analysis on Estrogen Receptor Agonism for Viability (AID 2283782);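 also: hit means loss of impedance signal meaning reduced cell growth or viability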
Summary of the method: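 Read-out: real-time electrical impedance (RT-CES) area under curve, loss of signal taken as reduced viability, normalized to DMSO baseline. T-47D cells, charcoal-stripped serum medium, compounds up to 100 uM final, continuous exposure, 80 h.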

[9] = TOX21_TRB_BLA_Antagonist_Followup_viability: Viability Assessment in the Tox21 Thyroid Hormone Receptor beta Antagonism Beta-lactamase (BLA) Follow-Up Assay (AID 2283961)
Summary of the method: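 Viability read as CellTiter-Glo ATP luminescence (loss of signal = cytotoxicity) in the same plates as the TRβ-bla readout. TRβ-LBD/GAL4 UAS-bla HEK293T cells were exposed to compounds, 11 concentrations in triplicate, for 18 h at 37C/5% CO2.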

[10] = target: THRB (gene 7068) (UniProt P10828); assay: TOX21_TRB_COA_Antagonist_Followup_ratio: Tox21 Thyroid Hormone Receptor beta Antagonism through Coactivator Recruitment Follow-Up Assay, Ratio (AID 2283967)
Summary of the method: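 GST-TRb LBD 5.0 nM + 0.10% BSA, compound added; fluorescein-SRC-2 peptide 200 nM, Tb-anti-GST Ab 2 nM. TR-FRET, ex 340 / em 520:495 ratio. Norm: DMSO 0%, T3 100%.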

[11] = target: Retinoic acid receptor RXR-alpha (Homo sapiens) (UniProt P19793); assay: TOX21_TR_RXR_BLA_Antagonist_Followup_ratio: Tox21 Thyroid Hormone Receptor beta Retinoid X Receptor alpha (RXRa) Antagonism Beta-lactamase (BLA) Follow-Up Assay, Ratio (AID 2283972)
Summary of the method: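 Beta-lactamase reporter readout as cleaved/uncleaved substrate ratio (460:530 nm) after 2 h substrate loading at room temperature. GAL4-RXRa bla HEK293T cells were exposed 16 h at 37C to 11-point compound series; loss of signal scored against DMSO baseline.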

[12] = TOX21_TR_RXR_BLA_Antagonist_Followup_viability: Viability Assessment in the Tox21 Thyroid Hormone Receptor beta Retinoid X Receptor alpha (RXRa) Antagonism Beta-lactamase (BLA) Follow-Up Assay (AID 2283979)
Summary of the method: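 RXRa-bla HEK293T cells (2,500/well, phenol red-free DMEM, 2% charcoal-stripped FBS) were attached 5 h, then exposed to compounds at 11 concentrations in triplicate for 16 h at 37C. Viability measured by CellTiter-Glo ATP luminescence, bidirectional fitting versus DMSO.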

[13] = target: THRB (gene 7068) (UniProt P10828); assay: TOX21_TRB_BLA_Antagonist_Followup_ratio: Tox21 Thyroid Hormone Receptor beta Antagonism Beta-lactamase (BLA) Follow-Up Assay, Ratio (AID 2283958)
Summary of the method: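 Cells were plated and allowed to attach for 5 h, then dosed with compounds in DMSO at 11 concentrations for 18 h at 37C. Beta-lactamase reporter activity was measured via CCF4-AM FRET as the 460:530 nm ratio.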

Measured: AC50

Chain of Cellular tumor antigen p53 (Homo sapiens) (P04637 whole entry, looked up): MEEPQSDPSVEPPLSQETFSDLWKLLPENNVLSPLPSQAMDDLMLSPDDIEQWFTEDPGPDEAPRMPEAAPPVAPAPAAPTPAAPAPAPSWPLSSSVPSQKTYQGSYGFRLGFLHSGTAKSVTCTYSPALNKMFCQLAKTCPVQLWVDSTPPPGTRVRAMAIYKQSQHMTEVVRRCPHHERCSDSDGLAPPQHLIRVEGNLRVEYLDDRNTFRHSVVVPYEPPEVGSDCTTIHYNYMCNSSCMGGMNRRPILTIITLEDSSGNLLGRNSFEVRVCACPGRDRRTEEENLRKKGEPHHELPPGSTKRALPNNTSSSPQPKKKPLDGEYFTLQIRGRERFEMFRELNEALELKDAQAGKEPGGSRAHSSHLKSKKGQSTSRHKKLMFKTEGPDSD
Chain of THRB (gene 7068) (P10828 whole entry, looked up, the tested form may be a part): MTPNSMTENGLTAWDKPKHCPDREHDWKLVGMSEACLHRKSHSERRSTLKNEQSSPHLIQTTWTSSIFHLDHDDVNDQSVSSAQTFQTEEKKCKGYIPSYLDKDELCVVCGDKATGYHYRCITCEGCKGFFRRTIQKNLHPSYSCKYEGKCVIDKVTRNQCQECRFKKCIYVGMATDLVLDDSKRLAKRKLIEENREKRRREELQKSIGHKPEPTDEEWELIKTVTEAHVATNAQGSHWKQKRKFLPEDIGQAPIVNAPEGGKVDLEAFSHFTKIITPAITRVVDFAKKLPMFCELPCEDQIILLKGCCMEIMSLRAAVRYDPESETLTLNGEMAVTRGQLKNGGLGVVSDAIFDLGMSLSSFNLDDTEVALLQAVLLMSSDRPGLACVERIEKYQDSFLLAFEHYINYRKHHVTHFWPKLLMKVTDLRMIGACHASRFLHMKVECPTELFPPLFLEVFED
Chain of Retinoic acid receptor RXR-alpha (Homo sapiens) (P19793 whole entry, looked up, the tested form may be a part): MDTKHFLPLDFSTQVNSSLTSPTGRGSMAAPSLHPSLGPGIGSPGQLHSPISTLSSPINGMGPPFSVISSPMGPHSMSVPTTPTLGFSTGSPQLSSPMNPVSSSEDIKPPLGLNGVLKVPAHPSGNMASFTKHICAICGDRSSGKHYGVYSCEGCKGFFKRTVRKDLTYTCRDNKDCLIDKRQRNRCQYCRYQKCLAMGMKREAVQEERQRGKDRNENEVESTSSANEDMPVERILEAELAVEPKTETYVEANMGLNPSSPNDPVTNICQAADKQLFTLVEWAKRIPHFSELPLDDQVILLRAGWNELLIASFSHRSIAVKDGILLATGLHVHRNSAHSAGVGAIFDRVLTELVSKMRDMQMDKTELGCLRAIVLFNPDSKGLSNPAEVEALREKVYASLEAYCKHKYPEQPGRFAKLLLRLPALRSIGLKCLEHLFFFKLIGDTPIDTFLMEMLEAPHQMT

CCOC(=O)COc1ccc(C)cc1
not listed: [9] | [10] | [11] | [12] | [13]
inactive: all other assays above

O=C(c1ccccc1)c1cccc(O)c1
inactive: [1] | [2] | [3] | [4] | [5] | [6] | [7]

CC(CO)Oc1ccccc1 (configuration not stated)
inactive: [1] | [2] | [3] | [4] | [5] | [7]

Nc1cc(C(Cl)=C(Cl)Cl)c(S(N)(=O)=O)cc1S(N)(=O)=O
inactive: [1] | [2] | [3] | [4] | [5] | [6] | [7]

CO[C@@H]1[C@@H](OC)[C@H](C)[C@@](O)(CC(=O)O)O[C@H]1[C@H](C)[C@H]1O[C@@]2(CC[C@@](C)([C@H]3CC[C@@](C)([C@@H]4O[C@@H]([C@H]5O[C@](C)(O)[C@H](C)C[C@@H]5C)C[C@@H]4OC4C[C@H](OC)[C@@H](OC)[C@H](C)O4)O3)O2)C[C@H](O)[C@H]1C (some centres not stated)
inactive: [2] | [3] | [4] | [7]
active: [1] 8.98 µM | [5] 16.7 µM

Brc1cc(Oc2cc(Br)c(Br)c(Br)c2Br)c(Br)c(Br)c1Br
not listed: [8] | [13]
inactive: all other assays above

CO[C@H](C(=O)[C@@H](O)[C@@H](C)O)C1Cc2cc3cc(O[C@H]4C[C@@H](O[C@H]5C[C@@H](O)[C@H](O)[C@@H](C)O5)[C@@H](O)[C@@H](C)O4)c(C)c(O)c3c(O)c2C(=O)[C@H]1O[C@H]1C[C@@H](O[C@H]2C[C@@H](O[C@H]3C[C@](C)(O)[C@H](O)[C@@H](C)O3)[C@H](O)[C@@H](C)O2)[C@H](O)[C@@H](C)O1 (some centres not stated)
active: [1] 23.8 nM and 43.4 nM | [3] 24.2 nM and 37.6 nM | [5] 36 nM and 39.5 nM | [7] 45.6 nM and 49.7 nM | [13] 4.01 µM | [11] 1.36 µM | [12] 1.35 µM
inactive: [2] | [4] | [6] | [9]

CC1C(=O)CC2C3(C)CCC2(C(C)C(=O)O)C(=O)C13 (configuration not stated)
inactive: [1] | [2] | [3] | [4] | [5] | [7]

CC(N)C12CC3CC(CC(C3)C1)C2 (configuration not stated)
inactive: [1] | [2] | [3] | [4] | [5] | [6] | [7]

COc1ccccc1C=CC=O
inactive: [1] | [2] | [3] | [4] | [5] | [7]

C[C@H](O)[C@H](O)[C@H]1CNc2nc(N)[nH]c(=O)c2N1
inactive: [1] | [2] | [3] | [4] | [5] | [6] | [7]
